mcGAS lum – mouse cGAS inhibition by luminescence; Q8C6L5; recombinant cGAS, Kinase-Glo ATP depletion luminescence; inhibition, % at 12.5 µM; 160,000 compounds, 0.15% hits;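 also: 0% = negative control wells and 100% = reference inhibitor with no enzyme activity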
Target sequence (Q8C6L5 whole entry, looked up): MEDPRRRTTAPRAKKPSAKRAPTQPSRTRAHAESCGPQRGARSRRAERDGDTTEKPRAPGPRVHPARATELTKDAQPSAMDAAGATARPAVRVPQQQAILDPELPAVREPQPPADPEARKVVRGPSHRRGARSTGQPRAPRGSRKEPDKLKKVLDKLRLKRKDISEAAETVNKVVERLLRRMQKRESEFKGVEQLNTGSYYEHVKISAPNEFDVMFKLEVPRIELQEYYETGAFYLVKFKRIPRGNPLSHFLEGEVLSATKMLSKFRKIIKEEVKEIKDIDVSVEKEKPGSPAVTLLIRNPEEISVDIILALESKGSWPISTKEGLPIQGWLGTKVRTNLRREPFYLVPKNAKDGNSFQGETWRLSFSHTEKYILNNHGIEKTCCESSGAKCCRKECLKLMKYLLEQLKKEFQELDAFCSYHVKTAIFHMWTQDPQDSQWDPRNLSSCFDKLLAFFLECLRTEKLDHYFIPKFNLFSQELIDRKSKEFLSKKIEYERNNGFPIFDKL
NPYLR7 agonist – mosquito NPYLR7 agonism; HEK293T NPYLR7/Galpha15, GCaMP6s calcium fluorescence; activation, % at 10 µM; 270,000 compounds, 0.15% hits; AID 1259423; in the data active = activation above about 40%;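 also: 0% = vehicle and 100% = reference agonist at the receptor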
hcGAS lum – inhibitors of human cGAS; 290,000 compounds, 0.081% hits; recombinant h-cGAS, ATP depletion, Kinase-Glo luminescence; Q8N884; inhibition, % at 12.5 µM;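 also: 0% = vehicle reaction and 100% = reaction without DNA for no activity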
* hit, by the source's call; ! = not confirmed by another sample. Compounds with a hit are over-represented: about 0.3% of the library has one in this group of screens. Rule as the data show it, unless noted: active = inhibition above about 40%; inactive = the rest.

`CCN1C(=Cc2cc(C)[n+](C3CCCCC3)c(C)c2)Sc2ccccc21` gave NPYLR7 agonist 266* and hcGAS lum 1.
For CC(C)N1CCC1(C)C(=O)Nc1cccc2cnccc12 (centres undefined) the results were mcGAS lum -1, NPYLR7 agonist -5 and hcGAS lum -2.
For COc1ccc(/C=C2\Oc3cc(OCC(N)=O)ccc3C2=O)cc1 the results were NPYLR7 agonist 3 and hcGAS lum -1.
COc1cc(F)ccc1-c1ccc2nc[nH]c2c1 was read as NPYLR7 agonist 8 and hcGAS lum 0.
Screening CCOC(=O)C1=C(C)N=c2s/c(=C\c3ccc(SC)cc3)c(=O)n2C1c1ccc(SC)cc1 (centres undefined) returned mcGAS lum -5, NPYLR7 agonist 0 and hcGAS lum -1.
For Cc1sc(-n2c(C)ccc2C)c(C(=O)O)c1C the results were mcGAS lum 2, NPYLR7 agonist 7 and hcGAS lum 0.
Screening CCCCC(CC)CCC(CC(C)C)OS(=O)(=O)O (centres undefined) returned NPYLR7 agonist -5 and hcGAS lum 42*.
For Cc1ccc(CNC(=O)C2CCN(S(=O)(=O)c3cccs3)CC2)cc1F the results were NPYLR7 agonist 4 and hcGAS lum -10.
Screening CC1=NN(C(=Nc2nnc(C)s2)n2ccnc2)[C@H](c2ccc(C)cc2)S1 returned NPYLR7 agonist 3 and hcGAS lum -1.
Screening COc1cc(C=C(C#N)S(=O)(=O)c2ccc(Cl)cc2)cc2c1OCCO2 returned NPYLR7 agonist 1 and hcGAS lum -4.
For COc1cccc(C=CC(=O)c2ccc(OC)c(OC)c2)c1 the results were mcGAS lum 39, NPYLR7 agonist -1 and hcGAS lum -7.
Cc1ccc(N2C(=O)NC(=O)/C(=C\c3cccs3)C2=O)cc1 was read as mcGAS lum -7, NPYLR7 agonist 65* and hcGAS lum -4.
`O=C(CSc1nc(Cl)cc(N2CCN(C(=O)C3CCCC3)CC2)n1)NC(Cc1ccccc1)c1ccccc1` (centres undefined) gave mcGAS lum -5, NPYLR7 agonist 0 and hcGAS lum -3.
Screening C[C@@H](NC(=O)/C(C#N)=C/c1ccc(O)c(O)c1)c1ccccc1 returned mcGAS lum -1, NPYLR7 agonist 5 and hcGAS lum 5.
For CC(C)CCN1C(=O)C(C)(C)COc2ccc(NC(=O)c3ccccc3F)cc21 the results were NPYLR7 agonist 2 and hcGAS lum 3.
CC(C)Cn1c(N)c(C(=O)CSc2nccn2C)c(=O)n(C)c1=O was read as mcGAS lum -6, NPYLR7 agonist -3 and hcGAS lum -4.
`Nc1ccccc1-c1nc(-c2ccccc2)nc2ccccc12` gave mcGAS lum -7, NPYLR7 agonist -7 and hcGAS lum -2.
COCc1[nH]n2c(=O)cc(Cc3ccccc3)nc2c1-c1ccccc1 was read as NPYLR7 agonist -4 and hcGAS lum 56*.
Screening CC(C)Oc1c(-c2ccco2)c(=O)c1=O returned NPYLR7 agonist -6 and hcGAS lum 66*.
C=CCOCC(O)CN(Cc1ccc2c(c1)OCO2)Cc1cc(C)ccc1C (centres undefined) was read as mcGAS lum -2, NPYLR7 agonist 12 and hcGAS lum 2.
For COc1ccc(C(=O)N2CCN(C(C(=O)N3CCSCC3)C3CCCC3)CC2)cc1OC (centres undefined) the results were mcGAS lum -5, NPYLR7 agonist 3 and hcGAS lum -3.
O=C(Nc1cccc(-c2cccc(-c3ccc4c(c3)OCCO4)n2)c1)C1CCCCC1 was read as mcGAS lum -6, NPYLR7 agonist -7 and hcGAS lum -8.
O=c1oc2c(CN3CCN(CCO)CC3)c(O)ccc2cc1-c1nc2ccccc2s1 was read as NPYLR7 agonist 66* and hcGAS lum -5.
Screening CCOC(=O)c1c(NC(=O)C2CC2)sc(C(=O)Nc2cccc(OC)c2)c1C returned mcGAS lum 3, NPYLR7 agonist 12 and hcGAS lum 5.
`CCOc1ncccc1C(=O)N1CCOC(COCc2ccccc2F)C1` (centres undefined) gave mcGAS lum -4, NPYLR7 agonist -5 and hcGAS lum -4.
For C(/C=C/CC=Nc1ccccc1)=Nc1ccccc1 the results were mcGAS lum -7, NPYLR7 agonist 66* and hcGAS lum -5.
CCN(CC)C(=O)COC(=O)c1cccc(N2CC(=O)C(c3nc4ccccc4s3)C2=N)c1 (centres undefined) was read as mcGAS lum -6, NPYLR7 agonist -1 and hcGAS lum -8.
Screening CCCCCN=C(N)NN=Cc1c[nH]c2ccc(OC)cc12 returned NPYLR7 agonist 46* and hcGAS lum -4.
`O=C1CCCCCN1CP(=O)(O)CN1CCCCC1` gave mcGAS lum -4 and hcGAS lum -8.
Screening O=c1[nH]nc(SCc2cc3c(cc2Br)OCCO3)n1C1CC1 returned mcGAS lum -15, NPYLR7 agonist 15 and hcGAS lum -8.
Cc1ccc(NC(=O)N(CC(=O)N(Cc2ccc(F)cc2)Cc2ccc(C)o2)CC2CCCO2)c(C)c1 (centres undefined) was read as mcGAS lum -4, NPYLR7 agonist -4 and hcGAS lum 89*.
Screening CCC(=O)N(C)c1nnc(C23CC4CC(CC(C4)C2)C3)s1 returned mcGAS lum -2, NPYLR7 agonist 3 and hcGAS lum -4.
`COc1ccc(CCN2COc3ccc4c(c3C2)O/C(=C\c2ccncc2)C4=O)cc1` gave mcGAS lum 12, NPYLR7 agonist 39 and hcGAS lum 0.
For CCCCCn1c(=O)c2c(nc3n2CCN3c2cc(C)cc(C)c2)n(C)c1=O the results were NPYLR7 agonist 140* and hcGAS lum -2.
`Nc1ccc(O)c(C(=O)O)c1` gave NPYLR7 agonist -7 and hcGAS lum -4.
`COC(=O)n1c(=S)oc2cc(Cl)ccc21` gave mcGAS lum 40*, NPYLR7 agonist 10 and hcGAS lum 6.
For FC(F)(F)c1cc(-c2cccs2)nc2ncnn12 the results were mcGAS lum -2, NPYLR7 agonist 95* and hcGAS lum -5.
Screening O=C1NC(=S)S/C1=C\C(Br)=C\c1ccccc1 returned mcGAS lum 52*, NPYLR7 agonist 0 and hcGAS lum -8.
COc1ccc2o/c(=N\NC(N)=S)c(-c3nc4ccccc4[nH]3)cc2c1 was read as NPYLR7 agonist -2 and hcGAS lum 2.
Screening O=c1c(O)c(-c2ccc(O)cc2O)oc2cc(O)cc(O)c12 returned mcGAS lum 7, NPYLR7 agonist 5 and hcGAS lum -7.
For C=C1C(=O)O[C@@H]2C[C@@]3(C)CCC[C@H](C)C3=C[C@H]12 the results were mcGAS lum 93*, NPYLR7 agonist -6 and hcGAS lum -4.
Screening Cc1cc(NC(=O)Cc2cccs2)n(-c2nc(-c3ccccc3)cs2)n1 returned mcGAS lum -10, NPYLR7 agonist -8 and hcGAS lum -8.
Screening O=C(CCC1CCCC1)Nc1nnc(SCC(=O)c2cccc([N+](=O)[O-])c2)s1 returned mcGAS lum -4, NPYLR7 agonist 5 and hcGAS lum -2.
For CCN1CCN(Cc2ccc(NC(=O)C(C)Oc3ccccc3)cc2)CC1 (centres undefined) the results were NPYLR7 agonist 11 and hcGAS lum -14.
`Clc1ccc2nc(NN=Cc3cccnc3)nc(-c3ccccc3)c2c1` gave NPYLR7 agonist 0 and hcGAS lum 1.
`COCc1nc(N2CCN(S(=O)(=O)c3c(C)cc(C)cc3C)CC2)c2c3c(sc2n1)CCCC3` gave mcGAS lum -4, NPYLR7 agonist -11 and hcGAS lum -5.
O=C(CSc1nnc2ccccn12)Nc1ccc([N+](=O)[O-])cc1Cl was read as NPYLR7 agonist -4 and hcGAS lum -5.

Compound activity from PubChem BioAssay.
